A selection: hits, their analogues and other compounds. The true share with any hit is near 6%.
D1 agonist: agonists of human D1 dopamine receptor. P21728. HEK293 T-REx D1 cells, calcium flux, agonist mode. activation, % at 2 µM. hit rate 1% among 360,000. AID 504660; in the data active means activation above about 30%
Target sequence (P21728 whole entry, looked up): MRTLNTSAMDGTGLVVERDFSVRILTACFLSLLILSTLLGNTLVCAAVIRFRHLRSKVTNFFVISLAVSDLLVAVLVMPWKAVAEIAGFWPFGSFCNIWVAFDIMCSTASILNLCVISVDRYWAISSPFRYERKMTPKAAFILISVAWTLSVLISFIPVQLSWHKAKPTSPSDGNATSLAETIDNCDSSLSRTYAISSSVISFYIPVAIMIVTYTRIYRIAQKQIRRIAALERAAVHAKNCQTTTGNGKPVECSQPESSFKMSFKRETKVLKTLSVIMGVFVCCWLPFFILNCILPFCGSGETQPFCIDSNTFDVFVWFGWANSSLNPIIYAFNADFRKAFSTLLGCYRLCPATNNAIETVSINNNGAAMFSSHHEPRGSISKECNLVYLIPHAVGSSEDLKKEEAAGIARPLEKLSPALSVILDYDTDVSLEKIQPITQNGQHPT
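Inducible HEK293 T-REx D1 cells, force-coupled to calcium signalling, were plated at 4000 cells/well with tetracycline and held overnight at 30 C. After no-wash calcium dye loading, compound-evoked calcium rise over 180 s flagged agonists.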
D3 ag: D3 dopamine receptor (human) agonism; D3R DiscoveRx beta-arrestin cells, luminescence, 90 min; hit rate 0.58% among 410,000; max activation, %; AID 652048; P35462; in the data active means max activation above about 30%
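Agonist mode: compounds and dopamine controls were applied to plated cells for 90 min at 37 degrees C after an overnight attachment at 1500 cells/well. Luminescent read-out followed 30 - 60 minutes at room temperature with DiscoveRx detection reagent.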
D1 antag: blocks dopamine activation of the human D1 receptor. P21728. HEK293 TREx D1 cells, calcium flux, dopamine EC80; stronger effect = lower value. activity change, negative = inhibition, % at 10 µM. hit rate 3.2% among 360,000. AID 504652; in the data active means activity change below about -30%
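Cells carrying a force-coupled, tetracycline-inducible human D1 receptor report calcium flux. Each well gets a 10 s baseline, compound with 180 s monitoring, then an EC80 dopamine stimulus with a second 180 s kinetic read.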
D1 PAM: potentiators of human D1 dopamine receptor | potentiation, % at 10 µM | hit rate 0.036% among 360,000 | P21728 | AID 504651 | HEK293 TREx D1 cells, calcium flux, dopamine EC20 potentiation; in the data active means potentiation above about 30%
D3 antag: blocks the human D3 dopamine receptor; hit rate 2.5% among 360,000; AID 652054; P35462; D3R cells, DiscoveRx beta-arrestin luminescence, antagonist mode; stronger effect = lower value; max response, negative = inhibition, %; in the data active means max response below about -50%; inconclusive means no clear call, values can overlap the other calls
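Cells expressing the human receptor were seeded at 1500 cells/well, incubated overnight at 37 degrees C in 5% CO2, then exposed to library compounds with dopamine controls for 90 minutes at 37 degrees C before luminescent detection.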
A number is an active result; - = inactive; ? = inconclusive; . = no result shown; ! = not confirmed by another sample.

SMILES | D1 agonist | D3 ag | D1 antag | D1 PAM | D3 antag
Cc1ccccc1NC(=O)CCN1CCc2ccccc2C1 | - | - | - | - | -79.1
Cc1ccc(S(=O)(=O)N/N=C/c2ccc(OC3CSC3)cc2)cc1 | 60.9 | - | - | - | -
COC(=O)c1cccc(-n2sc3ccccc3c2=O)c1 | - | - | - | - | -60
C=CCn1c(CCCOc2ccc(Cl)cc2Cl)n[nH]c1=S | - | - | -46 | - | -
Cc1ccc(N2CCN(C(=O)Nc3cn(CC(C)C)c(=O)c4ccccc34)CC2)c(C)c1 | - | - | - | - | .
CCCCN(CCCC)S(=O)(=O)c1ccc(C(=O)Nc2nnc(COC)o2)cc1 | - | - | - | - | -93
Cc1cc(C)c2nc3sc(=Cc4ccc(-c5ccccc5C(=O)O)o4)c(=O)n3c2c1 | . | - | . | . | -
CCN(CC)S(=O)(=O)c1ccc(C(=O)Nc2nnc(-c3ccco3)o2)cc1 | - | - | - | - | -
COc1cccc(/C=N/Nc2cc(-n3nc(C)cc3-c3ccccc3)ncn2)c1O | - | 38.3 | - | - | -
CCc1nnc2c(NCc3cccc(OC)c3)nc3ccccc3n12 | - | - | - | - | .
CC(C)OC(=O)CN1C(=O)S/C(=C/c2ccc(N3CCCCC3)o2)C1=O | 61 | - | - | - | -
Brc1ccc(CN2CCN(c3ccccn3)CC2)s1 | - | 67.6 | - | - | -
O=C(NCCN1CCOCC1)c1cc(-c2ccc(Cl)c(Cl)c2)on1 | - | - | - | - | -
COc1ccccc1N(C(=O)Cn1nnc(-c2ccc(C)o2)n1)C(C(=O)NC1CCCC1)c1ccncc1 (stereo unspecified) | - | - | - | - | -53.1
CCOc1ccc(C2=C(C(=O)CC)Sc3nncn3N2C(=O)CC)cc1 | - | - | . | - | .
CCn1c(C(=O)N2CCC(C(=O)N3CCN(c4cccc(C)c4C)CC3)CC2)cc2sccc21 | - | - | - | - | .
COc1ccc(C(=O)Nc2ccccc2CCC2CCCCN2C)cc1 (stereo unspecified) | . | - | . | . | .
COCc1cc(C)nc(SCC[N+](C)(C)CC(=O)Nc2cccc(C)c2)c1C#N | - | - | - | - | -
CC(=O)Nc1ccc(S(=O)(=O)Oc2ccc(C(=S)N3CCCCC3)cc2)cc1 | - | - | -33 | - | -
CCCCN(C)c1nc2c(S(=O)(=O)c3ccc(CC)cc3)nnn2c2ccc(Cl)cc12 | - | - | - | - | .
Cc1cccc(C(=O)N2CCc3cc(CNS(=O)(=O)c4cccs4)ccc32)c1 | - | - | -32 | - | .
OCCNCc1ccc(OCc2ccc(Cl)cc2Cl)cc1 | - | - | - | - | -
Cc1ccc(S(=O)(=O)N2CCN(C(=O)COC(=O)CCOc3cc(C)ccc3C)CC2)cc1 | - | - | - | - | -
CC(C)(C)c1ccc(-c2nc(C#N)c(NCCCn3ccnc3)o2)cc1 | 36.4 | - | - | - | -
CCOC(=O)C(=CNc1cccc(C)c1C)C(=O)OCC | - | 39.3 | - | - | -
SMILES | D1 agonist | D3 ag | D1 antag | D1 PAM | D3 antag
FC(F)(F)c1cccc(Cn2nnnc2-c2ccc(Cl)cc2)c1 | - | - | -39 | - | -
CCc1ccc(OCC(O)CN2CCN(c3ccccc3)CC2)cc1 (stereo unspecified) | - | 41.1! | - | - | -56.8!
O=C(NCCCN1CCOCC1)c1cccc(NC(=O)c2ccccc2)c1 | . | - | . | . | -
COc1ccccc1N1CCN(CCCNC(=O)C2CCCN(c3ncnc4c3nc3n4CCCCC3)C2)CC1 (stereo unspecified) | - | - | - | - | -104
Cc1[nH]c2ccc(-c3nnc(SCC(=O)c4ccc(F)cc4)o3)cc2c1C | - | - | -40.1 | - | -
CCOc1ccc(N(C)S(=O)(=O)c2ccc3c(c2)C(C)(C)C(=O)N3C)cc1 | - | - | -35.5 | - | .
Cc1ccc(NC(=O)CSC2=C(C#N)C(c3ccco3)C3=C(CC(C)(C)CC3=O)N2)cc1 (stereo unspecified) | - | - | - | - | -
OCCNCc1ccc(-c2ccccc2)cc1 | - | - | - | - | -
COc1cccc(CN2C(=O)c3ccccc3Sc3ccc(C(=O)NCCc4ccc(Cl)cc4)cc32)c1 | - | - | - | - | .
CC(=O)Nc1cccc(NC(=O)COc2ccccc2C)c1 | - | - | -39 | - | -
S=c1[nH]nc(-c2cc(-c3ccco3)[nH]n2)n1-c1ccccc1Cl | - | - | - | - | -51.7
COc1ccc(C(=O)NCCc2nc3ccccc3[nH]2)cc1 | - | - | - | - | .
CCNC(=S)N1CCN(c2nc(-c3cccc(OC)c3)cs2)CC1 | - | - | -30 | - | -
CCCC(=O)Nc1ccc2c(c1)c1ccccc1n2CC | - | - | - | - | -
Cc1ccn2c(Nc3ccccc3C)c(-c3ccccn3)nc2c1 | - | - | - | - | -59.4
COc1ccc(-c2nn3c(=O)cc(CN4CCN(C(=O)Nc5cc(C)ccc5C)CC4)nc3s2)cc1 | - | - | - | - | .
COc1ccc(Cn2cc3c(-c4ccc(F)cc4)nnc-3c3cc(OC)c(OC)cc32)cc1 | - | - | - | - | -
Cc1ccc(CNC(=O)C2CCCN(S(=O)(=O)c3cn(C)cn3)C2)cc1 (stereo unspecified) | - | - | - | - | .
CCOC(=O)C1=C(C)NC(=O)CC1c1cc(OC)c(OC)cc1Br (stereo unspecified) | - | - | - | - | -
COc1cc(C(CCN2CCCC2)c2c(OC)cc(OC)c3ccc(=O)oc23)cc(OC)c1OC (stereo unspecified) | - | - | - | - | ?
COc1ccc(C)c2sc(N(Cc3cccnc3)C(=O)C3CCCCC3)nc12 | - | - | . | - | .
COc1ccc(CN2CCC2(C)C(=O)NCCc2c[nH]c3ccccc23)c2ccccc12 (stereo unspecified) | . | - | . | . | -
COc1ccccc1CNS(=O)(=O)CCNC1CCCCC1 | . | - | . | . | -73
Cc1nnc(N2C(=O)C(O)=C(C(=O)c3ccco3)C2c2ccc(F)cc2)s1 (stereo unspecified) | 36 | - | - | - | -
CC1CN(CC(=O)N2CCc3[nH]c4ccccc4c3C2)CC(C)O1 (stereo unspecified) | - | - | -44 | - | ?
CNc1nc(-c2ccccc2)c2sccc2n1 | . | - | . | . | -74
CC(C)C(=O)Nc1ccc2nc(SCC(=O)N3CCc4ccccc43)sc2c1 | - | - | - | - | .
COC(=O)C1CCN(C(c2ccccc2Cl)c2sc3nc(-c4ccco4)nn3c2O)CC1 (stereo unspecified) | - | - | . | - | .
COCCN1C(=O)/C(=C/c2ccc(N3CCCC3)cc2)SC1=S | 258 | - | - | - | -
